# Results reported in PubChem BioAssay (NCATS).
# Values without a mark were called inactive. Inconclusive results are not listed. Where a call stands in place of a potency, no number is given. The source made the active and inactive calls. Unless noted, calls come from the whole dose curve; as a rule, active = well fitted curve in the direction sought with a large enough effect; inconclusive = small, poorly fitted or top-dose-only effect, or another doubt; inactive = no such curve, though single readings can be large; an effect the other way counts as inactive or inconclusive.
# Experiments:
# [1] = target: Rap guanine nucleotide exchange factor 3 (Homo sapiens) (UniProt O95398); assay: Confirmatory qHTS for antagonist of cAMP-regulated guanine nucleotide exchange factor 3 (EPAC1) (AID 1645880); settings: EPAC1 Rap1B-BODIPY-GDP exchange, fluorescence; activity, negative = inhibition: at 115 µM (top of the series); note: nearly all actives have a fitted effect of over 55% in size; note: potency is the fitted concentration of half-maximal effect
# Chain of Rap guanine nucleotide exchange factor 3 (Homo sapiens) (O95398 whole entry, looked up): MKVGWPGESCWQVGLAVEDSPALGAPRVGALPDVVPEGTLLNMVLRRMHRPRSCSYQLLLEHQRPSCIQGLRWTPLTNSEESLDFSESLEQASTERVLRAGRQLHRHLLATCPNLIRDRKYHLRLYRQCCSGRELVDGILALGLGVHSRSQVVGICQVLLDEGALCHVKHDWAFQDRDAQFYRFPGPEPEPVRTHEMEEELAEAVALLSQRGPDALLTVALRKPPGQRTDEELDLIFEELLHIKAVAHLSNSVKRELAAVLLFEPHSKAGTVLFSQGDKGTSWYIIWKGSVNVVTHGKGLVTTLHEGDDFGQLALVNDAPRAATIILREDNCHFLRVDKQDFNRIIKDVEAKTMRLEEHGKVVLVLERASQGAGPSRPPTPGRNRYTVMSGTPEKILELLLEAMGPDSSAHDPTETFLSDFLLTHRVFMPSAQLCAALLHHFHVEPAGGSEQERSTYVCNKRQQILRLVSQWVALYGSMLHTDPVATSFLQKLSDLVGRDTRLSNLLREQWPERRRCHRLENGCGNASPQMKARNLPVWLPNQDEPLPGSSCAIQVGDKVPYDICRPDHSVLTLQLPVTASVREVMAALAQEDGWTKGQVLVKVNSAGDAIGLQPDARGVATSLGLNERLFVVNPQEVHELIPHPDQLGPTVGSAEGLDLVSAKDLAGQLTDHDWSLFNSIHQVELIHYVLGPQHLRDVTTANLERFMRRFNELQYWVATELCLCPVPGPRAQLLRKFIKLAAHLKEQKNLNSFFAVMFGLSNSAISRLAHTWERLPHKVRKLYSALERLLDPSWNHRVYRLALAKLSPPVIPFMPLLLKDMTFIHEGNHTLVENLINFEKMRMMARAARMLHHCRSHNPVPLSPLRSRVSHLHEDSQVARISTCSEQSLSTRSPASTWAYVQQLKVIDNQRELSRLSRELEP
# Outline: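 Nucleotide exchange uses 100 nM EPAC1, 250 nM RAP1B-BODIPY-GDP and 50 uM GDP, with compounds in a concentration-titration series. After 5 min at room temperature, fluorescence (480 nm ex/540 nm em) is read every 5 min for 30 min. Data are normalized to control ATA and DMSO.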
# [2] = target: Rap guanine nucleotide exchange factor 3 (Homo sapiens) (UniProt O95398); assay: Confirmatory qHTS for agonist of cAMP-regulated guanine nucleotide exchange factor 3 (EPAC1) (AID 1645881);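 note: EPAC1 catalysed release of BODIPY-GDP from Rap1B seen as fluorescence loss; nearly all actives have a fitted effect of over 75% in size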
# [3] = target: Rap guanine nucleotide exchange factor 4 (Homo sapiens) (UniProt Q8WZA2); assay: Confirmatory qHTS for agonist of cAMP-regulated guanine nucleotide exchange factor 4 (EPAC2) (AID 1645884);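 note: nucleotide exchange releases bodipy-GDP from Rap1 and this lowers its fluorescence; nearly all actives have a fitted effect of over 65% in size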
# Chain of Rap guanine nucleotide exchange factor 4 (Homo sapiens) (Q8WZA2 whole entry, looked up): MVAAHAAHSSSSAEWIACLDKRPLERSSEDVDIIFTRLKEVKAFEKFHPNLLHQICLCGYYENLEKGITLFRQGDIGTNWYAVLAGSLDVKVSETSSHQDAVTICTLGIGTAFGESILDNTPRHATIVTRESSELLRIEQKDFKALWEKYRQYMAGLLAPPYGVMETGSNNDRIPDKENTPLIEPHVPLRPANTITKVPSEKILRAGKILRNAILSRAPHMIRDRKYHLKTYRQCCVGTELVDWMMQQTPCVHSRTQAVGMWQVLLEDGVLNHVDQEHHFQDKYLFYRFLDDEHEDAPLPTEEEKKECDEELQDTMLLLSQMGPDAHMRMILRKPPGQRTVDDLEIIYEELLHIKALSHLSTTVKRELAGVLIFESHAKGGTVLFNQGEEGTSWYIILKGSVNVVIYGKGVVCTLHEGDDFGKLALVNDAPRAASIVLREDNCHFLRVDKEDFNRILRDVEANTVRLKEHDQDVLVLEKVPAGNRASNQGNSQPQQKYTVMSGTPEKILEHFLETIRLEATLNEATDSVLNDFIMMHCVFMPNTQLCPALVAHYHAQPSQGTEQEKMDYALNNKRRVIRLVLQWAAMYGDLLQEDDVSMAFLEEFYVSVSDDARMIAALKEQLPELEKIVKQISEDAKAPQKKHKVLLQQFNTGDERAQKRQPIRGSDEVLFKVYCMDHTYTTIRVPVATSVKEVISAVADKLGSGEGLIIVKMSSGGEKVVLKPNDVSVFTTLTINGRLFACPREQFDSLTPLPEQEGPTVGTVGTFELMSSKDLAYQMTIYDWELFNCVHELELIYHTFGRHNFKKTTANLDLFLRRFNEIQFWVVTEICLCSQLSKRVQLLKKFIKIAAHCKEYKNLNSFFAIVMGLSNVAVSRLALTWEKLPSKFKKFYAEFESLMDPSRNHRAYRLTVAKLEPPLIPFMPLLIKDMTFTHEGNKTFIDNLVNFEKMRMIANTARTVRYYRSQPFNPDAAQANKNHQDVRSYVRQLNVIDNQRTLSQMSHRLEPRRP
# [4] = target: Rap guanine nucleotide exchange factor 4 (Homo sapiens) (UniProt Q8WZA2); assay: Confirmatory qHTS for antagonist of cAMP-regulated guanine nucleotide exchange factor 4 (EPAC2) (AID 1645885); note: nearly all actives have a fitted effect of over 25% in size; note: potency is the fitted concentration of half-maximal effect
# [5] = target: Rap guanine nucleotide exchange factor 3 (Homo sapiens) (UniProt O95398); assay: Counterscreen qHTS for antagonist of cAMP-regulated guanine nucleotide exchange factor 3 (EPAC1) (AID 1645888);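 note: fluorescence loss as bound BODIPY-GDP is released from Rap1B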
# Outline: (§1)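 Measured: fluorescence of BODIPY-GDP bound to Rap1B, which falls as exchange proceeds. Conditions include 50 uM competing GDP, 5 and 30 min reads, and a later cAMP challenge for antagonist detection.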
# [6] = target: Rap guanine nucleotide exchange factor 3 (Homo sapiens) (UniProt O95398); assay: Counterscreen qHTS for agonist of cAMP-regulated guanine nucleotide exchange factor 3 (EPAC1) (AID 1645889); note: nearly all actives have a fitted effect of over 40% in size; note: potency is the fitted concentration of half-maximal effect
# Outline: as §1
# [7] = target: Lysosomal acid glucosylceramidase (Homo sapiens) (UniProt P04062); assay: Glucocerebrosidase-p2 (AID 348; in the data active = potency below about 10 µM; note: potency is the fitted concentration of half-maximal effect); settings: purified GBA, blue fluorogenic substrate, 40 min
# Chain of Lysosomal acid glucosylceramidase (Homo sapiens) (P04062 whole entry, looked up): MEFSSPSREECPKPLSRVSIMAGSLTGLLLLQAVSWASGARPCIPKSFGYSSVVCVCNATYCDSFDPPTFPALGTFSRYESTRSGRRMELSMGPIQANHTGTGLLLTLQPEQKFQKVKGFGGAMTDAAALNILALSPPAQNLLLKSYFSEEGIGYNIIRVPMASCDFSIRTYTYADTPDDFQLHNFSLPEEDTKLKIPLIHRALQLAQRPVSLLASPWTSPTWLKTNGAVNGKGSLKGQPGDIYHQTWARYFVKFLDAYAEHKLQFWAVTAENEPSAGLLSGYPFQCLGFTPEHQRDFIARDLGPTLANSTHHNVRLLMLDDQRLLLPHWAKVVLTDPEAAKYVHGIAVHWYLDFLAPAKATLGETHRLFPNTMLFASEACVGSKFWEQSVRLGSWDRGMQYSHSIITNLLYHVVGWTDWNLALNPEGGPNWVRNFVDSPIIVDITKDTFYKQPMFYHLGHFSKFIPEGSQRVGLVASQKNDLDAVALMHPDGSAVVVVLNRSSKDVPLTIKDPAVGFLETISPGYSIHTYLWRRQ
# Outline: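 Compounds titrated from 0.6 nM upwards against 0.2 nM enzyme in pH 5.9 citric acid/KH2PO4, taurocholate, tween-20; blue fluorogenic substrate 80 uM, 40 min room temperature, stopped and read Ex 365/Em 440 for AC50.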
# [8] = AP1 Signaling Pathway (AID 357; active = well fitted curve in either direction with a large enough effect, not every such curve was filed as active;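 note: ME-180 reporter cells stimulated with EGF at its EC50 level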); settings: ME-180 AP-1-bla reporter, EGF-induced, beta-lactamase ratio, 5 h; at 7.69 µM (top of the series) unless noted
# Outline: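 In this screen, ME-180 cells in Opti-MEM with 0.5% dialyzed FBS received EC50 EGF and compound titrations for 5 h. AP-1 reporter beta-lactamase was detected via CCF4 ratio, giving AC50 for positive and negative modulators.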
# [9] = NFAT Signaling Pathway (AID 444; active = well fitted curve in either direction with a large enough effect, not every such curve was filed as active;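 note: carbachol stimulus at about its EC50 of 1 µM final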); settings: Jurkat NFAT-bla M1, carbachol, beta-lactamase ratio, 5 h; at 7.69 µM (top of the series) unless noted
# Outline: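 Jurkat cells carrying an NFAT-driven β-lactamase reporter and co-transfected muscarinic M1 receptor were treated with compound plus carbachol (1 uM final, an EC50 level) for 5 h at 37 °C. CCF4 loading followed for 1 h at RT; 460/530 nm ratio gave %activity.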
# [10] = Stat Signaling Pathway (AID 446; active = well fitted curve in either direction with a large enough effect, not every such curve was filed as active;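 note: ME-180 cervical cancer cells given 40 pM IL-6 alongside compound; SIE-controlled beta-lactamase reporter measured as 460/530 nm FRET emission ratio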)
# Outline: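 Screening format detects activators and inhibitors alike: ME-180 SIE-bla cells stimulated at 40 pM IL-6 for 5 hrs with compound, then dual-emission beta-lactamase read at 405 nm excitation.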
# [11] = target: Glucocorticoid receptor (Homo sapiens) (UniProt P04150); assay: GR-GFP Redistribution (AID 450;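 active = compounds whose dose series gives a full or clear partial fitted curve of increased nuclear translocation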; note: potency is the fitted concentration of half-maximal effect); settings: U2OS GR-GFP nuclear translocation, laser cytometry, 2 h
# Chain of Glucocorticoid receptor (Homo sapiens) (P04150 whole entry, looked up, the tested form may be a part): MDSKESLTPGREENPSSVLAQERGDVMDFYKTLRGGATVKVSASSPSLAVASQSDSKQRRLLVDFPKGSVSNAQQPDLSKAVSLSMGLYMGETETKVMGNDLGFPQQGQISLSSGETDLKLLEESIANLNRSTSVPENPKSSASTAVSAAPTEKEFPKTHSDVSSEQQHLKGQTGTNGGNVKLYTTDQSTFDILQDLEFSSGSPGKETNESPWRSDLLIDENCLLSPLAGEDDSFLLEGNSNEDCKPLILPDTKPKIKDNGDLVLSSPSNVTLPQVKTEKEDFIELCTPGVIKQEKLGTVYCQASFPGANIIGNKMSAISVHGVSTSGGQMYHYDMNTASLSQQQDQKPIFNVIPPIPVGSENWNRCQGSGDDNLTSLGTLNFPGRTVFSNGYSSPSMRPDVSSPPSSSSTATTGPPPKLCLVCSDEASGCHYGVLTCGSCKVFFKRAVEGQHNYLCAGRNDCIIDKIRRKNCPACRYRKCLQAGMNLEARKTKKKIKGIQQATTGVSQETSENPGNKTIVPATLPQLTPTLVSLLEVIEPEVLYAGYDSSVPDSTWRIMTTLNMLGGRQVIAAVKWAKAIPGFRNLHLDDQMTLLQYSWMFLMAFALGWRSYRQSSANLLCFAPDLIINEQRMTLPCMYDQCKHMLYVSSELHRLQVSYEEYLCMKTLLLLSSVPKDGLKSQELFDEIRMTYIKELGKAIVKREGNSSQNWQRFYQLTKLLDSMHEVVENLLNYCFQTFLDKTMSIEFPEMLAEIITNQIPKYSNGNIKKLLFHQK
# [12] = target: Glucocorticoid receptor (Homo sapiens) (UniProt P04150); assay: GR-EFC Redistribution (AID 451; calls by dose curve; note: potency is the fitted concentration of half-maximal effect); settings: CHO-K1 GR-EFC translocation, beta-gal luminescence, 2 h
# Outline: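 CHO-K1 cells stably expressing nuclear-localized β-gal enzyme acceptor and GR fused C-terminally to the enzyme donor fragment; ligand-driven nuclear translocation restores β-gal by complementation. Compounds titrated up to 46 uM final, 2 h at 37 °C; luminescence read.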
# [13] = target: Mitogen-activated protein kinase 10 (Mus musculus) (UniProt Q61831); assay: JNK3 AlphaScreen Assay (AID 530; active = well fitted curve in either direction with a large enough effect, not every such curve was filed as active;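 note: kinase came from lysate of stimulated human HepG2 cells; signal reports phosphorylation of biotinylated GST-cJun 1-79 at Ser73 with 10 µM ATP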)
# Outline: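 JNK3 came from HepG2 lysates pre-activated with IL-1beta and TNF-alpha and phosphorylated biotinylated GST-cJun (1-79) at 10 uM ATP, pH 7.6, room temperature. Compounds were titrated. AlphaScreen signal used anti-phospho-cJun (Ser73) antibody.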
# [14] = target: 3',5'-cyclic-AMP phosphodiesterase 4B (Homo sapiens) (UniProt Q07343); assay: qHTS Assay for Inhibitors of PDE-IV (AID 607; active = well fitted activation curve with a large enough effect in the main read-out, with a control signal flat, not every such curve was filed as active)
# Outline: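 The readout is membrane depolarisation from a cAMP-sensing CNG channel, detected with a potential dye at ex 535/em 590. Cells were HEK293-derived (endogenous PDE-IV) at 1000 cells/well, titrated up to 22.9 uM final.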
# [15] = target: Cytochrome P450 2C9 (Homo sapiens) (UniProt P11712); assay: qHTS Assay for Inhibitors and Substrates of Cytochrome P450 2C9 (AID 883); note: potency is the fitted concentration of half-maximal effect; nearly all actives have a fitted effect of over 60% in size
# Chain of Cytochrome P450 2C9 (Homo sapiens) (P11712 whole entry, looked up): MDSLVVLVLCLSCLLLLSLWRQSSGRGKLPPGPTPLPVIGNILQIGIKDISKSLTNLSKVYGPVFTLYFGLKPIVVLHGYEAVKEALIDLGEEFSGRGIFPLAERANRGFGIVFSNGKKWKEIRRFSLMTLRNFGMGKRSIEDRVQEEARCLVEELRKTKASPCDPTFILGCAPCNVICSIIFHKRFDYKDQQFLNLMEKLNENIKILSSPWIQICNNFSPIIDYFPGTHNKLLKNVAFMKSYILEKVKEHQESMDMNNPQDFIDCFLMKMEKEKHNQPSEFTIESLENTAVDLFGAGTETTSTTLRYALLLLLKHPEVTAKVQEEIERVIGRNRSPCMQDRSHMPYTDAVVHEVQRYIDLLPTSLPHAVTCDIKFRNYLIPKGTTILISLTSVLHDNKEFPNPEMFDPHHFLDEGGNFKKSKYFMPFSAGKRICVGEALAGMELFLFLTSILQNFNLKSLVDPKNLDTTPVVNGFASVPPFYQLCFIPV
# Outline: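 CYP2C9 deoxyluciferin hydroxylation, 37C, 60 min with NADPH regeneration; 10nM enzyme, 100uM Luciferin-H (KM). Glo detection reagent stopped reaction; luminescence normalized to sulphaphenazole (57uM) full inhibition.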
# [16] = target: Cytochrome P450 3A4 (Homo sapiens) (UniProt P08684); assay: qHTS Assay for Activators of Cytochrome P450 3A4 (AID 885); note: nearly all actives have a fitted effect of over 65% in size
# Chain of Cytochrome P450 3A4 (Homo sapiens) (P08684 whole entry, looked up): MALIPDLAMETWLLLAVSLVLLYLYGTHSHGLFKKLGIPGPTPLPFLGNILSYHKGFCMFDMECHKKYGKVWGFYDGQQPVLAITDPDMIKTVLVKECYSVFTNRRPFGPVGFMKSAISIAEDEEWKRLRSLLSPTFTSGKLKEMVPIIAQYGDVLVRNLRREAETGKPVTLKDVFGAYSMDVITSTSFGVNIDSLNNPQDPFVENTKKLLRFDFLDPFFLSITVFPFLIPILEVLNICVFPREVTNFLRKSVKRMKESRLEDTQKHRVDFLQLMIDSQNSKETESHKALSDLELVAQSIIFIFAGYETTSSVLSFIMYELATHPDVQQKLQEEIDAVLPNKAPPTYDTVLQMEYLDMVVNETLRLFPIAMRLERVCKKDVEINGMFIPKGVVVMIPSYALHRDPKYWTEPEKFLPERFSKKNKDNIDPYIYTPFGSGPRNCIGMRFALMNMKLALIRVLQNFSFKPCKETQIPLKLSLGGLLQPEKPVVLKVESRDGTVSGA
# Outline: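 Steps: enzyme/substrate mix dispensed; compound added, 10 min RT; NADPH regeneration solution added, 60 min RT; luciferin detection buffer stops reaction; 20 min later luminescence measured.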
# [17] = target: Cytochrome P450 2C19 (Homo sapiens) (UniProt P33261); assay: qHTS Assay for Inhibitors and Substrates of Cytochrome P450 2C19 (AID 899); note: potency is the fitted concentration of half-maximal effect; nearly all actives have a fitted effect of over 60% in size
# Chain of Cytochrome P450 2C19 (Homo sapiens) (P33261 whole entry, looked up): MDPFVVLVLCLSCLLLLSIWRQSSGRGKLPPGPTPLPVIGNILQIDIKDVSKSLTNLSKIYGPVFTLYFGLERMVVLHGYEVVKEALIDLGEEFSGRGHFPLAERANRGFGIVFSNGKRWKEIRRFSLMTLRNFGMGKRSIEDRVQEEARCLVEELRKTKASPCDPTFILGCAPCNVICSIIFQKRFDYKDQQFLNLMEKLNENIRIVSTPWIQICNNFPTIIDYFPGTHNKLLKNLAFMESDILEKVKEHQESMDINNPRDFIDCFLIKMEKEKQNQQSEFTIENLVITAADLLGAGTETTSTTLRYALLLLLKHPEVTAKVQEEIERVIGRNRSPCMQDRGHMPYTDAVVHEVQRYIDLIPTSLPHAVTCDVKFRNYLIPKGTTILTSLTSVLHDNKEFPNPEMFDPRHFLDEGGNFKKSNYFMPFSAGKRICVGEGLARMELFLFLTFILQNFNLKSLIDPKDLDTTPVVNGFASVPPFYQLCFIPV
# Outline: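 In 50mM KPO4, the reaction held 5nM enzyme and KM-level (10uM) Luciferin-H EGE; it ran 60 min at 37C after NADPH regeneration and a 10 min compound preincubation. Luminescence values were scaled to 57uM ketoconazole as complete inhibition.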
# [18] = qHTS for Inhibitors of the vitamin D receptor (VDR): Hit Validation using a Texas Red Assay (AID 602201); note: potency is the fitted concentration of half-maximal effect
# Outline: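 Fluorescence polarization (Ex 595/Em 615 nm) of Texas Red (7 nM) with 1.5 uM VDR-LBD and LG19078 (final concentrations). Compounds were incubated for 2 hours at room temperature.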
smiles,measurement,setting,value
O=C(O)C(c1ccccc1)N1C(=O)/C(=C/c2cccs2)SC1=S (stereo unspecified),Potency,[1],39.8 µM (active)
same,Potency,[2],inactive
same,activation,[3],"2.04% [at 17.1 µM, percent relative to cAMP agonist control]"
same,Potency,[4],inactive
same,"activity change, negative = inhibition",[5],-23.4% [at 30.8 µM]
same,activation,[6],6.75% [at 30.8 µM]
CC1Cc2nc(SCC(=O)N3CCCc4ccccc43)n(C)c(=O)c2S1 (stereo unspecified),Potency,[1],inactive
same,Potency,[2],inactive
same,activation,[3],"-4.86% [at 17.1 µM, percent relative to cAMP agonist control]"
same,Potency,[4],inactive
same,"activity change, negative = inhibition",[5],-11.9% [at 30.8 µM]
same,activation,[6],4.66% [at 30.8 µM]
COc1ccc(/C(N)=N/OC(=O)c2ccc(C)c([N+](=O)[O-])c2)cc1,Potency,[1],inactive
same,Potency,[2],inactive
same,activation,[3],"8.03% [at 17.1 µM, percent relative to cAMP agonist control]"
same,Potency,[4],inactive
same,"activity change, negative = inhibition",[5],4.78% [at 30.8 µM]
same,activation,[6],16.7% [at 30.8 µM]
COc1ccc(Cl)cc1-n1c(=S)sc2c(=O)[nH]c(SCC(=O)NCCC(C)C)nc21,Potency,[1],15.1 µM (active)
same,Potency,[2],inactive
same,Potency,[3],inactive
same,Potency,[4],inactive
same,Potency,[5],inactive
same,Potency,[6],inactive
COc1cc(C(C)=O)ccc1COc1ccc(C(=O)O)cc1OC,Potency,[1],inactive
same,Potency,[2],inactive
same,activation,[3],"7.71% [at 17.1 µM, percent relative to cAMP agonist control]"
same,Potency,[4],inactive
same,"activity change, negative = inhibition",[5],-10.4% [at 30.8 µM]
same,activation,[6],-0.313% [at 30.8 µM]
O=C1NC(=S)S/C1=C\c1ccc(SCc2ccccc2)o1,Potency,[1],21.3 µM (active)
same,Potency,[2],inactive
same,Potency,[3],inactive
same,Potency,[4],inactive
same,Potency,[5],inactive
same,Potency,[6],inactive
O=C(CSc1nccn1C1CCCC1)Nc1cc(C(F)(F)F)ccc1Cl,Potency,[1],inactive
same,Potency,[2],inactive
same,Potency,[3],inactive
same,Potency,[4],inactive
same,Potency,[5],inactive
same,Potency,[6],inactive
COc1ccc(-c2nc(C)ncc2-c2ccccc2)c(O)c1,Potency,[1],inactive
same,Potency,[2],inactive
same,activation,[3],"-0.293% [at 17.1 µM, percent relative to cAMP agonist control]"
same,Potency,[4],inactive
same,"activity change, negative = inhibition",[5],-10.8% [at 30.8 µM]
same,activation,[6],-4.43% [at 30.8 µM]
COc1ccc(-c2cc(=O)oc3c(O)c(O)ccc23)cc1,Potency,[1],8.49 µM (active)
same,Potency,[2],inactive
same,Potency,[3],inactive
same,Potency,[4],inactive
same,Potency,[5],inactive
same,Potency,[6],inactive
COc1cc(/C=C(\C#N)c2nc3ccc(C)cc3[nH]2)cc([N+](=O)[O-])c1O,Potency,[1],33.8 µM (active)
same,Potency,[2],inactive
same,Potency,[3],inactive
same,Potency,[4],75.7 µM (active)
same,Potency,[5],inactive
same,Potency,[6],inactive
Cc1csc2nc(CNS(=O)(=O)c3ccc4c(c3)CCCC4)cn12,Potency,[1],inactive
same,Potency,[2],inactive
same,activation,[3],"-3.4% [at 17.1 µM, percent relative to cAMP agonist control]"
same,Potency,[4],inactive
same,"activity change, negative = inhibition",[5],-30.8% [at 30.8 µM]
same,activation,[6],-8.72% [at 30.8 µM]
Cc1ccc(C)c(S(=O)(=O)Nc2ccc(C(=O)NCC(c3ccco3)N(C)C)cc2)c1 (stereo unspecified),Potency,[1],inactive
same,Potency,[2],inactive
same,activation,[3],"5.83% [at 17.1 µM, percent relative to cAMP agonist control]"
same,Potency,[4],inactive
same,"activity change, negative = inhibition",[5],-1.62% [at 30.8 µM]
same,activation,[6],6.54% [at 30.8 µM]
O=C(Nc1ncccc1O)c1ccc2c(c1)OCCO2,Potency,[1],inactive
same,Potency,[2],inactive
same,activation,[3],"2.78% [at 17.1 µM, percent relative to cAMP agonist control]"
same,Potency,[4],inactive
same,"activity change, negative = inhibition",[5],6.79% [at 30.8 µM]
same,activation,[6],22.4% [at 30.8 µM]
O=C(O)CCn1cc(C2CC(c3ccccc3)=NN2c2ccccc2)c(-c2ccccc2)n1 (stereo unspecified),Potency,[1],inactive
same,Potency,[2],inactive
same,Potency,[3],inactive
same,Potency,[4],inactive
same,Potency,[5],inactive
same,Potency,[6],inactive
C/C(CC(=O)Nc1ccc2ccccc2c1)=N\NC(=O)c1ccc(O)c(O)c1,Potency,[1],53.6 µM (active)
same,Potency,[2],inactive
same,Potency,[3],inactive
same,Potency,[4],inactive
same,Potency,[5],inactive
same,Potency,[6],inactive
CCC(COC)Oc1cc(NCc2ccccc2)c2ncn(C(C)C)c2c1 (stereo unspecified),Potency,[1],inactive
same,Potency,[2],inactive
same,Potency,[3],inactive
same,Potency,[4],inactive
same,Potency,[5],inactive
same,Potency,[6],7.94 µM (active)
c1ccc(NN(Cc2cnccn2)c2ccccc2)cc1,Potency,[7],> 11.4 µM
same,"activity change, negative = inhibition",[8],-14%
same,"activity change, negative = inhibition",[9],-17.6%
same,outcome,[10],inactive
same,Potency,[11],> 46 µM
same,Potency,[12],> 9.22 µM
same,"activity change, negative = inhibition",[13],3.55% [at 11.4 µM]
same,Potency,[14],inactive
same,Potency,[15],3.16 µM (active)
same,"activity change, positive = activation",[16],-52.2% [at 11.4 µM]
same,Potency,[17],2 µM (active)
same,Potency,[1],inactive
same,Potency,[2],inactive
same,Potency,[3],inactive
same,Potency,[4],inactive
same,Potency,[5],inactive
same,Potency,[6],inactive
CCN1CCN(c2ccc(S(=O)(=O)N3CCOCC3)cc2NC(=O)c2cc(Cl)nc3ccccc23)CC1,Potency,[1],inactive
same,Potency,[2],inactive
same,activation,[3],"4.04% [at 17.1 µM, percent relative to cAMP agonist control]"
same,Potency,[4],inactive
same,"activity change, negative = inhibition",[5],7.51% [at 30.8 µM]
same,activation,[6],5.03% [at 30.8 µM]
CC1=C(CO)C(=O)OC([C@@H](C)C2CC[C@H]3C4C[C@H]5O[C@]56[C@@H](O)C=CC(=O)[C@]6(C)C4CC[C@]23C)C1 (stereo partly specified),Potency,[18],11.2 µM (active)
same,Potency,[1],84.9 µM (active)
same,Potency,[2],inactive
same,Potency,[3],inactive
same,Potency,[4],inactive
same,Potency,[5],inactive
same,Potency,[6],inactive
